Outcome and AC50 data for 14 compounds are collected here from PubChem BioAssay (EPA / NIEHS).

The structures appear in SMILES notation. Activity calls are given as the source filed them. The calls were made as follows: active = hit-call score of the fitted dose curve at least 0.9, where 1 is the maximum; inactive = score below 0.9.

Transcriptional activator Myb (Homo sapiens), sequence (P10242 whole entry, looked up): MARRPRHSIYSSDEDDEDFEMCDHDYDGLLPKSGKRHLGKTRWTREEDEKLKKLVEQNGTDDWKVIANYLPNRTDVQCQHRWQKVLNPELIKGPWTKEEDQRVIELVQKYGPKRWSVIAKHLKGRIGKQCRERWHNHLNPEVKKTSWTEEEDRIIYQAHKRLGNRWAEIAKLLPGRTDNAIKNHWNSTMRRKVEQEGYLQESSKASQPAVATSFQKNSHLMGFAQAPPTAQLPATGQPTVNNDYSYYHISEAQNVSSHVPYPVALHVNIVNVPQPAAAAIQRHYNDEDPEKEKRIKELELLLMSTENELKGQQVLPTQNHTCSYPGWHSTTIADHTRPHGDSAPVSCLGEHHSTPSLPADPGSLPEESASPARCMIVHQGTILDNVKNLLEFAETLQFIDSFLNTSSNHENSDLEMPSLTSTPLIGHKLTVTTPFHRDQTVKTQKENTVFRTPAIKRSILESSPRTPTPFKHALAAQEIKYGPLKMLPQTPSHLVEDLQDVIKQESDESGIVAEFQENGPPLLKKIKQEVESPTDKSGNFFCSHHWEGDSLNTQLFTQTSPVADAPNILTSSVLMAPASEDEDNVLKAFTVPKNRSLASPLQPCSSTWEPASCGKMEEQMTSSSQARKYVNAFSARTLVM

This test has as its target Transcriptional activator Myb (Homo sapiens) (UniProt P10242). The test can be described thus: ATG_Myb_CIS: Attagene CIS-FACTORIAL HepG2 Assay for human Myeloblastosis (Myb) Proto-Oncogene Transcription Factor (AID 2282986). The conditions noted are these: HepG2 Attagene CIS-FACTORIAL Myb reporter transcription; actives raise or lower the signal. An outline of the steps:
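Fluorescence signals from capillary electrophoresis of RT-PCR-amplified reporter cDNA give the read-out. Cells: HepG2 transfected with multiple cis-regulated reporter units. Exposure lasts 24 hours; DMSO defines baseline for gain or loss of signal.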
In the case of `COc1ccccc1C=O`, the compound was called inactive. As to `CCc1cccc(C)c1N(C(=O)C(=O)O)C(C)COC` (centres undefined), the compound was called inactive. Regarding `O=C(O)C(F)(F)C(F)(F)C(F)(F)C(F)(F)C(F)(F)C(F)(F)C(F)F`, the compound was classed as inactive. As to `CCOC(OCC)OCC`, the compound was called inactive. `C=CC(=O)OCC(F)(F)C(F)(F)C(F)(F)C(F)(F)C(F)(F)C(F)(F)C(F)(F)C(F)F`: the compound was called inactive. In the case of `CC1CCCCC1`, the result was inactive. Turning to `CCc1cc(Cc2cc(CC)c(N)c(CC)c2)cc(CC)c1N`, the outcome was inactive. Broadly, the AC50 is the midpoint of the concentration-response curve, whichever way the signal moves. Regarding `Oc1ccc(C2(c3ccc(O)c(C4CCCCC4)c3)CCCCC2)cc1C1CCCCC1`, the AC50 was 51.3 µM (active).

In the case of `Cc1ccc(O)cn1`, the call was inactive.

As for `CSc1ccc(Cl)cc1`, the compound was classed as inactive. As for `CCCCC(CC)COC(=O)c1ccc(N(C)C)cc1` (centres undefined), the compound was classed as inactive. Same read-out and setting: the entry for `CCN=c1cc2oc3cc(NCC)c(C)cc3c(-c3ccccc3C(=O)OCC)c-2cc1C` is “inactive”; for `CC1=CCC2C(=O)OC(=O)C2C1` (centres undefined) it is “inactive”; for `CCC/C=C/CO` it is “inactive”.
